Shown are actives, neighbours in structure and some others; about 3.7% of the full set was active somewhere.
PTHR1 ag: activates the human parathyroid hormone receptor PTHR1. HEK293 GP2 PTHR1 cells, GloSensor cAMP luminescence, 1 h. Q03431. Potency, µM (titrated, usually from 115 µM), inactives show at the highest dose activation, actives largely listed as activators. hit rate 0.075% among 410,000; further: potency means the concentration at half of the fitted maximal effect; nearly all actives have a fitted effect of over 55% in size
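HEK-293-derived GP2 cells expressing PTHR1 and a GloSensor cAMP reporter, 3,000/well, plated overnight, given luciferin plus IBMX (each 0.5 mM as added) for 1 h at 37 °C, then compound for 1 h at 37 °C. Luminescence was read after 15 min at room temperature.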
RGS4 inh: inhibitors of human regulator of G protein signaling 4. hit rate 0.039% among 390,000. Transcreener GDP fluorescence polarization, RGS4-accelerated GTP hydrolysis. AID 504845. Potency, µM (doses to about 114 µM), for the others: top-dose activity change, negative = inhibition, usual class: inhibitors. P49798; further: potency means the concentration at half of the fitted maximal effect; on the % scale 0 is the no-effect control and ±100 the full control effect; nearly all actives have a fitted effect of over 75% in size
Target sequence (P49798 whole entry, looked up): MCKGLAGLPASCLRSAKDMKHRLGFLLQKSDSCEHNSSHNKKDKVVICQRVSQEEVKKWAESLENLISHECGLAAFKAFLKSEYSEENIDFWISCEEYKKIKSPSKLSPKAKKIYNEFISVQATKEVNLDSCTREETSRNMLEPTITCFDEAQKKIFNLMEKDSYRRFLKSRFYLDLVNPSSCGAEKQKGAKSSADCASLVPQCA
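MLSMR compounds (23 nl, pin-transferred) preincubated 10 min at room temperature with a 500nM (2x) first reagent, then RGS4 at 900nM (2x) plus Transcreener GDP mix added; fluorescence polarization (620/688 nm) read before and after 90 min at 30 °C.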
B2AR arrestin: agonists driving beta-arrestin recruitment to human beta2-adrenergic receptor; P07550; beta-arrestin recruitment to beta2AR, cell-based reporter; Potency, µM (series often up to 46.1 µM), inactives show at the top dose activation, usual class: activators; hit rate 0.02% among 330,000; AID 492947;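 further: potency means the concentration at half of the fitted maximal effect; 0% = DMSO controls and full agonism = EC100 isoproterenol or metaproterenol; nearly all actives have a fitted effect of over 65% in size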
BRCA1 expr act: increases BRCA1 expression. MCF7-BRCA1-FFLuc reporter, luminescence, 48 h; response scale: scaled: vehicle 0%, 10 µM genistein 100%. Potency, µM (top dose mostly 46.1 µM), without a hit: top-dose activation, usual class: activators. hit rate 1.1% among 380,000. AID 624202; further: potency means the concentration at half of the fitted maximal effect; nearly all actives have a fitted effect of over 80% in size
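48 h compound treatment of MCF7-BRCA1-FFLuc cells (phenol-red free MEM, 37 °C), then 15 min with luciferase substrate and luminescence imaging.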
D3 antag: antagonists of human D3 dopamine receptor; P35462; D3R cells, DiscoveRx beta-arrestin luminescence, antagonist mode; active compounds read low; max response, negative = inhibition, %; hit rate 2.5% among 360,000; AID 652054; in the data active means max response below about -50%; inconclusive means no clear call, values can overlap the other calls; further: on the % scale 0 is the no-effect control and ±100 the full control effect
Target sequence (P35462 whole entry, looked up): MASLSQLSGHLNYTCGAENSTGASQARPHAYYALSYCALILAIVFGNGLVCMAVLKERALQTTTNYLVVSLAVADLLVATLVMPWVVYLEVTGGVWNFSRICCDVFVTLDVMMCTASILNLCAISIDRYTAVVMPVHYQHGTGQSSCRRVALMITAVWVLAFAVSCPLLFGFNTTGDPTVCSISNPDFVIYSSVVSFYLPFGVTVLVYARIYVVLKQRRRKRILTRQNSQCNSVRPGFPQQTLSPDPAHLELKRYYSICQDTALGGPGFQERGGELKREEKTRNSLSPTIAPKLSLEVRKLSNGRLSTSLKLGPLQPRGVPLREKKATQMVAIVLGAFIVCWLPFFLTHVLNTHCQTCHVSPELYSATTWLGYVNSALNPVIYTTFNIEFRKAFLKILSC
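Cells expressing the human receptor were seeded at 1500 cells/well, incubated overnight at 37 degrees C in 5% CO2, then exposed to library compounds with dopamine controls for 90 minutes at 37 degrees C before luminescent detection.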
DRD3 agonist: agonists of human D3 dopamine receptor; P35462; D3R DiscoveRx beta-arrestin cells, luminescence, 90 min; max activation, %; hit rate 0.58% among 410,000; in the data active means max activation above about 30%; further: 0% is about no effect
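Agonist-mode cell screen: cells plated at 1500/well and incubated overnight at 37 °C, then exposed to library compounds for 90 min at 37 °C. Detection reagent was added for 30–60 min at room temperature, and luminescence was read.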
* marks the source's active call; other numbers are inactive results; i = inactive; ? = inconclusive; . = not tested or not shown; ! = not active in a repeat; [ ] = remark or other dose. Unless noted, the call rests on the fitted dose curve; in most records, active means well fitted curve in the direction sought with a large enough effect; inconclusive means small, poorly fitted or top-dose-only effect, or another doubt; inactive means no such curve, though single readings can be large; an effect the other way counts as inactive or inconclusive.

SMILES	PTHR1 ag	RGS4 inh	B2AR arrestin	BRCA1 expr act	D3 antag	DRD3 agonist
COCc1ccc(CN2CCCC(C(=O)c3sccc3C)C2)o1 (configuration not stated)	-10.5%	8.8%	0.3%	12.9%	?	-11.4
CCC1(c2cnc[nH]2)Cc2ccccc2C1	.	.	.	.	.	-16.5
CN1CCCN(C(=O)COc2cccc(C(F)(F)F)c2)CC1	i	-3.1%	-1.1%	-7.9%	-88.8*	2.4
BrCCc1ccccc1	i	-20.2%	-2.1%	2.9%	-98.8*	-92.5
Fc1ccc(C(OCCN2CCCC2)c2ccc(F)cc2)cc1	-25.6%	15.7%	-0.3%	-11.7%	-61.5*	-46.4
c1cc(OCCN2CC2)ccn1	12.1%	?	.	3.9%	14.9	-7.3
CC(C)NC(C)Cc1ccc(I)cc1 (configuration not stated)	-21.5%	-3.0%[56.9 µM]	-0.1%	0.0%	-88.7*	-20.9
COc1cc(OC)c(OC)cc1CNC(C)C(O)c1ccccc1 (configuration not stated)	23.3%	46.5%	0.5%	7.0%	-66.6*	0.5
Fc1ccc(C(OCCN2CCCC2)c2ccc(Br)cc2)cc1 (configuration not stated)	-2.1%	6.3%	-0.4%	-43.3%	-73.3*	-39.1
CN(C)C1C(=O)C(C(N)=O)=C(O)[C@@]2(O)C(=O)C3=C(O)c4c(O)cccc4[C@@](C)(O)C3[C@H](O)C12 (some centres not stated)	.	129.3%[56.9 µM]	.	.	.	.
COc1ccc(CN2CCN(c3ccccc3)CC2)c(C)c1C	-55.8%	-49.0%	0.2%	-35.5%	-75.3*	0.5
Fc1ccccc1N1CCN(Cc2ccc3c(c2)OCO3)CC1	i	9.9%	2.2%	4.3%	?	23.2
O=S1(=O)CCN(CCc2c[nH]c3ccccc23)CC1	i	-2.2%	0.0%	0.0%	-14.7	-9.1
COc1ccccc1C(=O)Nc1ccc2nc(SCC(=O)N(C)c3ccccc3)sc2c1	-40.3%	-23.9%	.	0.0%	.	38.6*
COc1ccc2c3c1O[C@H]1[C@@H](O)C=C[C@H]4[C@@H](C2)N(C)CC[C@@]341	.	.	.	.	.	-4.4
Fc1ccccc1N1CCN(Cc2c(F)cccc2F)CC1	-10.0%[57.5 µM]	0.5%	0.2%	0.7%	?	-8.7
CCCN1CCc2cc(O)cc3c2[C@H]1Cc1ccc(O)c(O)c1-3	-25.3%	0.532µM*!	.	-27.6%	?	22.6
O=C(COc1ccc2ccccc2c1)N1CCN(C2CCN(Cc3ccccc3)CC2)CC1	-8.3%[57.5 µM]	-21.2%	-0.2%	-36.5%	-23.1	-8.8
C[C@@H]1[C@H](O)[C@@H](C)/C=C/C=C/CC/C=C/C=C/C=C/C=C/[C@H](O[C@H]2O[C@@H](C)[C@H](O)[C@@H](N)[C@H]2O)CC2O[C@](O)(C[C@@H](O)[C@H](O)CC[C@@H](O)C[C@@H](O)C[C@@H](O)CC(=O)O[C@H]1C)C[C@H](O)[C@H]2C(=O)O	.	.	.	.	.	4.1
N#CC(C#N)=Cc1ccc(O)c(O)c1	-40.8%	18.9µM*!	0.0%	23.9%	32.2	7.0
Brc1cc2c(cc1CN1CCN(c3ccccc3)CC1)OCCO2	-0.9%	-15.9%	0.2%	24.1%	-73.4*	-27.6
CC(O)(c1ccncc1)c1nc(-c2cccc(C(F)(F)F)c2)cs1 (configuration not stated)	-37.7%	.	.	-28.1%	40.4	11.1
O=NN1CCCC1c1cccnc1 (configuration not stated)	.	-140.0%[56.9 µM]	.	.	.	.
Cc1ccsc1C(=O)C1CCCN(Cc2cnc(N)nc2)C1 (configuration not stated)	i	13.3%	0.3%	4.3%	-3.8	5.8
Clc1ccccc1N1CCN(Cc2ccc3c(c2)OCO3)CC1	-7.1%	14.3%	-0.1%	5.8%	-88.1*	-14.4
SMILES	PTHR1 ag	RGS4 inh	B2AR arrestin	BRCA1 expr act	D3 antag	DRD3 agonist
CCN1CCN(P2(=O)C=C(c3ccccc3)OC(c3ccccc3)=C2)CC1	?	-0.7%	0.1%	8.9%	-81.3*	-31.9
Cc1ccc(NC(=O)OC(C)CNC(=O)Oc2cccc(C)c2)cc1 (configuration not stated)	-27.5%	22.8%	0.1%	11.2µM*	7.5	0.7
CC(C)=CCN1CC[C@@]2(C)c3cc(O)ccc3C[C@@H]1[C@@H]2C	.	.	.	.	.	-23.8
Oc1cc2c(cc1CN1CCN(c3ccc(F)cc3)CC1)OCO2	-19.7%	-21.4%	-0.2%	-2.8%	-66.5*	-24.2
O=c1[nH]c(CN2CC=C(c3ccccc3)CC2)nc2scc(-c3ccccc3)c12	i	15.4%	-0.4%	-28.0%	-7.1	67.5*
COC(=O)C1=C(c2ccc3ccccc3c2)C[C@@H]2CC[C@H]1N2C	-0.4%	18.1%	0.0%	1.6%	0.0	-50.3
O=c1[nH]c(CN2CC=C(c3ccccc3)CC2)nc2cc(C(F)(F)F)ccc12	i	1.7%	0.1%	-38.0%	-27.2	-0.9
CC(C)[C@@]1(NC(=O)[C@H]2CC3c4cccc5[nH]cc(c45)C[C@H]3N(C)C2)O[C@@]2(O)C3CCCN3C(=O)[C@@H](Cc3ccccc3)N2C1=O (some centres not stated)	.	250.0%[56.9 µM]	.	.	.	.
COc1ccccc1N1CCN(CCc2c[nH]c3cc4c(cc23)OCO4)CC1	i	?	.	-16.4%	-79.2*	-26.5
CCOc1ccccc1CN1C2CCC1CC(c1ccc(C)cc1)C2 (configuration not stated)	?	-21.6%	5.5%	-2.0%	-70.2*	-27.4
Cc1ccccc1N1CCN(Cc2ccc3c(c2)OCO3)CC1	i	-14.9%	-0.4%	3.6%	-76.5*	-17.2
COc1cccc(CN2CCN(c3ccc(F)cc3)CC2)c1OC	-40.1%	.	.	-5.2%	?	-9.6
CN(C)CCc1c[nH]c2ccccc12	.	.	.	.	.	-12.7
CC(NCc1ccc(Cl)cc1Cl)C(O)c1ccccc1 (configuration not stated)	i	11.4%	-0.2%	101.0%	-56.4*	-32.7
C[C@@H]1CNC(=O)c2c(C(=O)Nc3ccc(CNC(=O)OC(C)(C)C)cc3)ncn21	-92.6%	.	.	-43.2%	32.6	1.5
C#CCN1C(C)=C(C(=O)CCO)[C@@H](c2cccc(-n3oo3)c2)C(C(=O)OC)=C1C	.	i	.	.	.	.
Cc1cc(O)c(CN2CCN(c3ccccc3)CC2)cc1C	i	-4.2%	0.0%	-27.7%	-64.8*	-23.6
Cc1ccccc1CN1CCc2nc(N3CCN(c4ccccn4)CC3)ncc2C1	-92.1%	3.2%	.	.	.	2.4
COc1cc(CC(C)N)cc(OC)c1OC (configuration not stated)	.	.	.	.	.	13.2
O=P(CN1CCN(c2ccccc2)CC1)(N1CCCCC1)N1CCCCC1	i	3.2%	-0.5%	-8.1%	?	1.5

Source: PubChem BioAssay (National Center for Advancing Translational Sciences (NCATS))
